From the supplement of paper PMC13094657
± gives the standard deviation of the averaged measurements.

Columns and labels:
MDA-MB-231 [1] = assay: cell viability relative to vehicle unstimulated control (fraction); higher = more viable cells; conditions: pre-treatment time: 18 h then 24 h IFNg/TNF
MDA-MB-231 [2] = assay: kynurenine production, fold change vs DMSO IFNg/TNF control; higher = more kynurenine produced (less inhibition); conditions: pre-treatment time: 18 h then 24 h IFNg/TNF
Outline: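 Fold change over cytokine-stimulated vehicle wells on the same plate is the measure used for kynurenine production, averaged across duplicate plates in the first screening round. MDA-MB-231 cells, seeded 24 h beforehand at 7 × 10^4/well in 96-well plates, were pre-treated 18 h with each natural product in 0.1% DMSO and stimulated 24 h at 37°C with IFNγ (1 U/ml) and TNF (6.25 ng/ml). Supernatants were read at 492 nm following trichloroacetic acid and p-dimethylaminobenzaldehyde treatment, against 0–100 μM standards.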
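For cell viability relative to vehicle unstimulated control in this document: viability of the cells left after supernatant collection, read with Deep Blue dye added for 4 h, as absorbance at 570 nm minus 600 nm.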

Compound	cell viability (MDA-MB-231 [1])	kynurenine production (MDA-MB-231 [2])
C=C1C(=O)O[C@H]2[C@H]1CCC(C)=C1CC[C@@](C)(O)[C@@H]12 [Micheliolide] (compound dose: 10 uM)	0.904 ± 0.063	0.591 ± 0.11
CC(=O)O[C@@H]1C[C@@]23C[C@@]24CC[C@H](O[C@@H]2OC[C@@H](O)[C@H](O)[C@H]2O)C(C)(C)[C@@H]4CC[C@H]3[C@]2(C)C[C@@H]3O[C@]4(C[C@@H](C)[C@@H]3[C@@]12C)OC[C@@]1(C)O[C@@H]41 [26-Deoxyactein] (compound dose: 10 uM)	0.9809 ± 0.0077	0.911 ± 0.22
CC1=CC[C@@H](C(C)(C)O)CC1 [α terpineol (mixed)] (compound dose: 10 uM)	0.977 ± 0.065	0.876 ± 0.082
CC(C)=CCC[C@](C)(O[C@@H]1O[C@H](CO)[C@@H](O)[C@H](O)[C@H]1O)[C@H]1CC[C@]2(C)[C@@H]1[C@H](O)C[C@@H]1[C@@]3(C)CC[C@H](O)C(C)(C)[C@@H]3[C@@H](O[C@@H]3O[C@H](CO)[C@@H](O)[C@H](O)[C@H]3O)C[C@]12C [Ginsenoside Rg1] (compound dose: 10 uM)	0.975 ± 0.025	0.782 ± 0.22
CCCCC/C=C\C=C\C(=O)O[C@H]1C(C)=C[C@]23C(=O)[C@@H](C=C(CO)[C@@H](O)[C@]12O)[C@H]1[C@@H](C[C@H]3C)C1(C)C [3-O-(2'E,4'ZDecadienoyl) ingenol] (compound dose: 10 uM)	1 ± 0.09	1.022 ± 0.0084
C=C(C)[C@@H]1CC[C@]2(C)CC[C@]3(C)[C@H](CC[C@@H]4[C@@]5(C)CCC(=O)C(C)(C)[C@@H]5CC[C@]43C)[C@@H]12 [Lupenone] (compound dose: 10 uM)	0.9789 ± 0.0076	0.898 ± 0.16
COC(=O)C1=CC[C@@]23CC[C@@H]([C@@](C)(/C=C/C=C(\C)C(=O)O)OC2=O)[C@@]3(O)CC1 [Pseudolaric Acid C] (compound dose: 10 uM)	0.927 ± 0.094	1.23 ± 0.051
CC(C)C1=CC2=CC[C@@H]3[C@](C)(CCC[C@@]3(C)C(=O)O)[C@H]2CC1 [Abietic acid] (compound dose: 10 uM)	1.08 ± 0.025	0.803 ± 0.22
C[C@H](CC[C@@H](O[C@@H]1O[C@H](CO)[C@@H](O)[C@H](O)[C@H]1O)C(C)(C)O)[C@H]1CC[C@@]2(C)[C@@H]3CC=C4[C@@H](CC[C@H](O)C4(C)C)[C@]3(C)[C@H](O)C[C@]12C [Mogroside I A1] (compound dose: 10 uM)	0.881 ± 0.068	0.921 ± 0.21
CC(C)=CC/C=C(/C)[C@H]1CC[C@@]2(C)[C@@H]1[C@@H](O)CC1[C@@]3(C)CCC(O[C@@H]4O[C@H](CO)[C@@H](O)[C@H](O)[C@H]4O)C(C)(C)C3CC[C@]12C (stereo partly drawn) [Ginsenoside Rh3] (compound dose: 10 uM)		0.858 ± 0.029
CC(C)=CCC[C@@H](C(=O)O)[C@H]1CC[C@@]2(C)C3=CC[C@H]4C(C)(C)[C@@H](O)CC[C@]4(C)C3=CC[C@]12C [3-Dehydrotrametenolic acid] (compound dose: 10 uM)	1.01 ± 0.045	0.83 ± 0.085
C/C1=C\[C@@H]2[C@H](CC/C(C)=C/CC(=O)/C(C)=C/CC1)C2(C)C [5-ketocasbene/9-ketocasbene] (compound dose: 10 uM)	1.155 ± 0.0076	1.03 ± 0.12
C[C@@H]1O[C@@H](O[C@H]2[C@H](OC(=O)[C@]34CCC(C)(C)C[C@H]3C3=CC[C@@H]5[C@@]6(C)C[C@H](O)[C@H](O[C@@H]7O[C@H](CO)[C@@H](O)[C@H](O)[C@H]7O)[C@@](C)(CO)[C@@H]6CC[C@@]5(C)[C@]3(C)C[C@H]4O)OC[C@H](O)[C@@H]2O)[C@H](O)[C@H](O)[C@H]1O[C@@H]1OC[C@@H](O)[C@H](O[C@@H]2OC[C@](O)(CO)[C@H]2O)[C@H]1O [Polygalacin D] (compound dose: 10 uM)	0.821 ± 0.05	0.382 ± 0.056
C[C@H](CC(=O)C[C@@H](C)[C@H]1C[C@H](O)[C@@]2(C)C3=C(C(=O)C[C@]12C)[C@@]1(C)CCC(=O)C(C)(C)[C@@H]1C[C@@H]3O)C(=O)O [Ganoderic acid A] (compound dose: 10 uM)	0.889 ± 0.073	0.857 ± 0.073
CCOC(=O)/C=C/c1ccccc1 [Ethyl cinnamate] (compound dose: 10 uM)	0.988 ± 0.085	1.14 ± 0.11
C[C@@]12CC[C@@H]3[C@@](CC[C@H]4[C@@]3(C)CCC[C@@]4(C)C(=O)O)(CC1=O)C2 [Isosteviol] (compound dose: 10 uM)	1.02 ± 0.084	0.998 ± 0.055
CC1(C)CC[C@]2(C(=O)O)[C@H](O)C[C@]3(C)C(=CC[C@@H]4[C@@]5(C)CC[C@H](O[C@@H]6O[C@H](CO)[C@@H](O)[C@H](O)[C@H]6O)C(C)(C)[C@@H]5CC[C@]43C)[C@@H]2C1 [Ecliptasaponin A] (compound dose: 10 uM)		0.88 ± 0.15
CC(C)(O)[C@H]1CC[C@@](C)([C@H]2CC[C@]3(C)[C@@H]2[C@H](O)C[C@@H]2[C@@]4(C)CC[C@H](O)C(C)(C)[C@@H]4[C@@H](O[C@@H]4O[C@H](CO)[C@@H](O)[C@H](O)[C@H]4O)C[C@]23C)O1 [Pseudoginsenoside RT5] (compound dose: 10 uM)	0.987 ± 0.016	0.865 ± 0.21
CC1=CC23C(=O)C(C=C4COC(C)(C)OC4C24OC(C)(C)OC14)C1C(CC3C)C1(C)C (stereo not drawn) [Ingenol-3,4,5,20-diacetonide] (compound dose: 10 uM)	1.09 ± 0.23	0.893 ± 0.14
COc1ccc2c(c1O)-c1c(O)c(OC)cc3c1[C@H](C2)[N+](C)(C)CC3 [Magnoflorine] (compound dose: 10 uM)	0.966 ± 0.05	0.937 ± 0.057
